Screening results: PubChem, several laboratories
SRC3 inh: inhibits human SRC3 coactivator | Q9Y6Q9 | HEK293 GAL4-SRC3 luciferase reporter, luminescence | inhibition, % at 3.6 µM | actives 0.17% (n = 360,000) | AID 588352;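 active = inhibition above a per-campaign cutoff, the mean of all compounds plus 3 SD, cut at about 60% in these data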;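 note: 0% = DMSO-treated cells and 100% = gossypol-treated cells at 36 µM; higher means less SRC3-driven luciferase light from the GAL4 reporter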
NCOA2 inhibitor: inhibits human steroid receptor coactivator 2 | inhibition, % at 9 µM | AID 651957 | HEK293 GAL4-SRC2 luciferase reporter, luminescence | actives 0.17% (n = 370,000);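 active = inhibition above the mean inhibition of all tested compounds plus 3 SD, set per campaign, cut at about 52% in these data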;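 note: 0% = DMSO treated cells and 100% = cells given Gossypol at 36 µM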
NR2F2 inh: NR2F2 (human) inhibition, primary screen; P24468; HEK293T NGFI-A luciferase reporter, luminescence; inhibition, % at 8.6 µM; actives 0.7% (n = 370,000);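 active = inhibition above a per-plate cutoff, mean inhibition of test wells between control levels plus 3 SD, cut at about 38% in these data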;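 note: cells cotransfected with COUP-TFII expression vector driving the NGFI-A reporter; 0% = median of COUP-TF2 test wells and 100% = reporter-only cells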
LRH-1 inv ag: inverse agonists of human LRH-1 (NR5A2); O00482; actives 0.13% (n = 360,000); HEK293T StAR-luciferase reporter, LRH-1 transfected, 24 h; inhibition, % at 3.6 µM;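 active = inhibition above the mean inhibition of all tested compounds plus 3 SD, cut at about 73% in these data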;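 note: 0% = DMSO wells and 100% = reporter-only cells lacking LRH-1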
Efflux pump inh: antifungal efflux pump inhibition, Nile Red retention | actives 0.44% (n = 330,000) | S. cerevisiae Candida pump triplex | inhibition, % at 10 µM | AID 485275;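 active = plate passing quality check with inhibition over a set limit, or well fluorescence over plate mean plus 4 SD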;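 note: Nile Red retained in pooled yeast measured as flow cytometry median fluorescence; 0% = buffer negative control and 100% = Enniatin B positive control; higher means more Nile Red kept so more efflux inhibition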
NCOA1 inh: human NCOA1 inhibition | Q15788 | actives 0.12% (n = 360,000) | inhibition, % at 3.6 µM | AID 588354 | HEK293 GAL4-SRC1 luciferase reporter, luminescence;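 active = inhibition above the campaign mean plus 3 SD, with each screening campaign given its own cutoff, cut at about 60% in these data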;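 note: 0% = DMSO treated cells and 100% = gossypol at 36 µM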
Gal4-VP16 ctr: inhibits VP16 reporter, flagging COUP-TFII antagonist hits | HEK293 Gal4-VP16 luciferase reporter, luminescence | shares compounds with NR2F2 inh | AID 687007 | actives 25% (n = 2,500) | inhibition, % at 8.5 µM; in the data active = inhibition above about 13%
NR2F2 inh conf: confirmation of human COUP-TFII (NR2F2) inhibitors; shares compounds with NR2F2 inh; HEK293 NGFI-A luciferase reporter, luminescence; inhibition, % at 8.5 µM; actives 45% (n = 2,500);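 active = mean inhibition over three repeats above a set limit taken from the earlier primary screen, cut at about 38% in these data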;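 note: 100% = cells given the luciferase reporter alone without the COUP-TF2 vector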
* hit, by the source's call; nt = no result shown. Shown are actives, neighbours in structure and some others; about 1.2% of the full set was active somewhere.

SMILES	SRC3 inh	NCOA2 inhibitor	NR2F2 inh	LRH-1 inv ag	Efflux pump inh	NCOA1 inh	Gal4-VP16 ctr	NR2F2 inh conf
COc1ccc(CCC(=O)Nc2ccc(N3CCOCC3)cc2)cc1	3	8	-8	-3	0	0	nt	nt
c1ccc(C[n+]2cccc3c4ccccc4ccc32)cc1	33	19	53*	61	0	19	3	45*
Cc1cc(OCC(=O)Nc2ccncc2)cc(C)c1Br	21	-1	58*	35	0	19	-3	37
C#Cc1ccc(NC(=O)C2(C)CCN2C(=O)Cc2ccc(C(C)C)cc2)cc1 (centres undefined)	10	19	57*	32	nt	24	6	47*
CC(=O)OC1CC2C(C)(C)C(=O)C=CC2(C)C2CCC3(C)C(c4ccoc4)OC(=O)C4OC43C12C (centres undefined)	49	39	9	23	nt	34	nt	nt
CC1(C(=O)O)CCC(C(=O)NC2CCCCC2)C1(C)C (centres undefined)	20	2	20	-11	0	-58	nt	nt
Cc1c(CCC(=O)O)c(=O)oc2cc3oc4c(c3cc12)CCCC4	14	64*	42*	14	0	-20	59*	50*
Nc1ccc2ccc(O)cc2c1	-12	-53	-16	5	nt	-6	nt	nt
CCOC(=O)c1[nH]c2ccc(OC)cc2c1NC(=O)NC(C)C	-20	-6	-17	-9	0	-18	nt	nt
Cc1ccc(Cl)cc1S(=O)(=O)N1CCC(C(=O)NC2CCN(Cc3ccccc3)CC2)CC1	16	16	38*	9	0	13	5	44*
CCN(CC)S(=O)(=O)c1ccc(Cl)c(NC(=O)COC(=O)c2cccn2C)c1	13	-5	38*	-16	0	-26	-11	6
O=C(Nc1ccn(Cc2c(F)c(F)cc(F)c2F)n1)c1ccc(COc2ccccc2Cl)cc1	22	nt	nt	-1	0	15	nt	nt
O=C(NN/C(=N/S(=O)(=O)c1ccc(Cl)cc1)c1ccccc1)c1cccc(Cl)c1	-79	-35	-59	-100	0	-122	nt	nt
CC(=O)N1c2ccc(S(=O)(=O)N3CCC(C(=O)N4CCN(c5ccc(Cl)cc5)CC4)CC3)cc2CC1C (centres undefined)	9	30	44*	3	0	-5	-1	18
Cc1cccc(OCCCC(=O)Nc2ccc(Cl)c(S(=O)(=O)N3CCOCC3)c2)c1	28	-21	39*	18	0	-12	11	39*
COc1ccc(N2CCN(C(=O)C3=NNC(=O)CC3)CC2)cc1	17	22	-18	-8	0	-35	nt	nt
Cc1ccc(S(=O)(=O)N2CCCCC2)cc1NCC(=O)Nc1ccc(Br)cc1F	9	18	55*	19	nt	9	1	27
NS(=O)(=O)c1cccc(NC(=O)CCc2ccc(S(=O)(=O)N3CCOCC3)cc2)c1	-31	-11	-6	9	nt	-14	nt	nt
Cc1nc2ccc(NC(=O)c3cc(S(=O)(=O)N(C)c4ccccc4)ccc3Cl)cc2s1	15	24	78*	43	1	28	6	69*
CCN(CC)S(=O)(=O)c1ccc(NC(=O)Nc2cccc(C(F)(F)F)c2)cc1	25	49	75*	19	0	9	-7	7
CC(C)(C)c1ccc(C(=O)Nc2ccc(NC(=O)C(=O)O)cc2)o1	-22	59*	42*	11	0	-5	2	2
COc1ccc(/C=C2\SC(N3CCCCC3)=NC2=O)cc1	-49	-54	-18	-6	1	-36	nt	nt
CCCCCCCC/C=C\CCCCCCCC(=O)NCCc1ccc(O)c(O)c1	62*	48	59*	78*	0	60	0	11
COCC(C)n1c(C)cc(C(=O)COC(=O)c2cc(=O)[nH]c3ccccc23)c1C (centres undefined)	37	24	62*	5	0	33	3	58*
CC(C)(C)c1ccc(NC(=O)COc2ccc(-n3ccnc3)cc2)cc1	8	34	51*	24	0	4	2	47*
